According to PubChem BioAssay (NCATS):
“And” between values parts separate entries of the source, which are not always exact repeats. Identical values can stand only once. Inconclusive results are not listed. More than one record can exist for a structure, and the calls need not agree. The source made the active and inactive calls. Unless noted, calls follow the shape of the dose curve; as a rule, active = well fitted curve in the direction sought with a large enough effect; inconclusive = small, poorly fitted or top-dose-only effect, or another doubt; inactive = no such curve, though single readings can be large; an effect the other way counts as inactive or inconclusive.

Columns and labels:
[1] = Drug repurposing screens with cells derived from glioblastoma tumor samples (AID 1345199); details: GBM patient neurospheres viability, ATP luminescence, 48 h; also: nearly all actives have a fitted effect of over 40% in size; also: potency is read from the fitted curve at half-maximal effect; as to activity, negative = cell killing: % is scaled to controls: 0 for no effect and ±100 for the full control effect
Outline: (§1)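 Four patient lines of CD133+ GBM neurospheres were screened at several concentrations; hits were retested in those lines plus three slower-growing GBM lines, using 48-hour treatment and ATP-based viability.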

[2] = system: Tov112D; assay: Primary qHTS to identify gynecologic anti-cancer compounds using libraries of approved drugs and bioactive compounds (AID 1345084); details: Gynecologic cancer cell panel viability, ATPlite luminescence, 48 h; series mostly up to 57.5 µM; also: % is scaled to controls: 0 for no effect and ±100 for the full control effect; nearly all actives have a fitted effect of over 55% in size
Outline: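 Luminescence from the ATPlite ATP-monitoring reagent indicates viable cell number; lower signal means cytotoxicity. Cells received compound 16 h after seeding and were exposed for 48 h across five concentrations.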

[3] = system: astro; assay: Drug repurposing screens with cells derived from glioblastoma tumor samples (AID 1345199); details: viability, ATP luminescence, 48 h; series mostly up to 45.9 µM; also: nearly all actives have a fitted effect of over 40% in size; also: potency is read from the fitted curve at half-maximal effect; as to activity, negative = cell killing: % is scaled to controls: 0 for no effect and ±100 for the full control effect
Outline: as §1

[4] = target: Nuclear receptor subfamily 1 group I member 2 (Rattus norvegicus) (UniProt Q9R1A7); assay: qHTS assay for small molecule activators of the rat pregnane X receptor (rPXR) signaling pathway (AID 651751; call rule not given here; also: 0% is about no effect); details: rPXR reporter cells, luciferase (One-Glo), 24 h
[5] = qHTS assay for small molecule activators of the human pregnane X receptor (PXR) signaling pathway (AID 720659; call rule not given here; also: 0% is about no effect); details: DPX-2 HepG2 CYP3A4-luciferase, 24 h; series mostly up to 92.3 µM
[6] = at 21.2 µM (top of the series), tumour line B
[7] = at 21.2 µM (top of the series), tumour line D
[8] = at 20 µM (top of the series), tumour line C
[9] = at 45.9 µM (top of the series), tumour line B
[10] = at 45.9 µM (top of the series), tumour line D
[11] = at 46 µM (top of the series), tumour line A
[12] = at 46.1 µM (top of the series), tumour line C

Nuclear receptor subfamily 1 group I member 2 (Rattus norvegicus), sequence (Q9R1A7 whole entry, looked up): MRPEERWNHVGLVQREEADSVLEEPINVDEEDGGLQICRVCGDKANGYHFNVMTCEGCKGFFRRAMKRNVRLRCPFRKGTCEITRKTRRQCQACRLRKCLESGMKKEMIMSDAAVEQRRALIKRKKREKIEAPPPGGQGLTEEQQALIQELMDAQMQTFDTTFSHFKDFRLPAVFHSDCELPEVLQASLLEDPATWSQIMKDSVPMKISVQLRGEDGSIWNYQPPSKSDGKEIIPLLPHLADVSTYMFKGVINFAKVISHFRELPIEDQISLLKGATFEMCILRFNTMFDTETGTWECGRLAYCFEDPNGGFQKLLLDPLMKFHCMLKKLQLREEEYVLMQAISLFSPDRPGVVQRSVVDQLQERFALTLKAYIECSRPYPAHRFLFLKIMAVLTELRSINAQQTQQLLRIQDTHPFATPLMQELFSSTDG

Nc1cc(C(Cl)=C(Cl)Cl)c(S(N)(=O)=O)cc1S(N)(=O)=O
inactive: activity, negative = cell killing [1, 6] -5.37% | activity, negative = cell killing [1, 7] -20.2% | activity, negative = cell killing ([1]; at 21.3 µM (top of the series), tumour line A) -22%

CC1Cc2ccccc2N1NC(=O)c1ccc(Cl)c(S(N)(=O)=O)c1 (stereo not drawn)
inactive: activity, negative = cell killing [1, 6] -2.89% | activity, negative = cell killing [1, 7] 1.12%

CCCCN(CCCC)CCC(O)c1cc2c(Cl)cc(Cl)cc2c2cc(C(F)(F)F)ccc12 (stereo not drawn)
active: Potency ([1]; tumour line B) 10 µM

CCCCCCCCOc1ccccc1C(=O)Nc1ccc(C(=O)OCC[N+](C)(CC)CC)cc1
active: Potency ([1]; tumour line B) 17.8 µM

COc1c(O)cc2c(c1O)[C@@H]1O[C@H](CO)[C@@H](O)[C@H](O)[C@H]1OC2=O
inactive: Potency [2] | activity, negative = cell killing [1, 8] -10.5% | activity, negative = cell killing [1, 6] -10.4% | activity, negative = cell killing [1, 7] -25.7% | Potency [3]

CC(S)C(=O)NCC(=O)O (stereo not drawn)
inactive: Potency [2] | activity, negative = cell killing [1, 9] -0.523% | activity, negative = cell killing [1, 10] -24.6% | activity, negative = cell killing [1, 11] -28.9% | activity, negative = cell killing [1, 12] -4.37% | Potency [3]

CCCCC(CC)COC(=O)C(C#N)=C(c1ccccc1)c1ccccc1 (stereo not drawn)
inactive: Potency [2] | activity, negative = cell killing [1, 12] -18.1% | Potency [3]
active: Potency ([1]; tumour line A) 7.08 µM | Potency ([1]; tumour line D) 10 µM

CN(C)c1ccc(O)c2c1C[C@H]1C[C@H]3[C@H](N(C)C)C(=O)C(C(N)=O)=C(O)[C@@]3(O)C(=O)C1=C2O
inactive: Potency [2] | activity, negative = cell killing [1, 9] -8.81% and -14.2% and -8.47% | activity, negative = cell killing [1, 10] -14.6% and -28.5% and -14.2% | activity, negative = cell killing [1, 11] -27.3% and -18.4% | activity, negative = cell killing [1, 12] -26.9% and -29.7% | Potency [3]

COc1ccc(C2(C#N)CCC(C(=O)O)CC2)cc1OC1CCCC1 (stereo not drawn)
inactive: Potency [2] | activity, negative = cell killing [1, 9] -12.3% | activity, negative = cell killing [1, 10] -10.6% | activity, negative = cell killing [1, 12] -18.3% | Potency [3]

N=C(N)c1ccc2cc(OC(=O)c3ccc(N=C(N)N)cc3)ccc2c1
inactive: Potency [2] | activity, negative = cell killing [1, 9] -0.17% | activity, negative = cell killing [1, 10] -17% | activity, negative = cell killing [1, 12] 10% | Potency [3]

Nc1ccc(S(N)(=O)=O)cc1
inactive: Potency [2] | activity, negative = cell killing [1, 9] -13.5% | activity, negative = cell killing [1, 10] -7.18% | activity, negative = cell killing [1, 11] -12.5% | activity, negative = cell killing [1, 12] 10.5% | Potency [3] | max response [4] 5.05% | outcome [5]

NNc1nncc2ccccc12
inactive: Potency [2] | activity, negative = cell killing [1, 8] -13.5% | activity, negative = cell killing [1, 6] -20% | activity, negative = cell killing [1, 7] -12.5% | Potency [3]

O=C(O)c1cc(=O)c2c(OCC(O)COc3cccc4oc(C(=O)O)cc(=O)c34)cccc2o1
inactive: Potency [2] | activity, negative = cell killing [1, 9] -3.77% | activity, negative = cell killing [1, 10] -23.3% | activity, negative = cell killing [1, 11] -3.33% | activity, negative = cell killing [1, 12] 5.01% | Potency [3]

Nc1cccc2c1CN(C1CCC(=O)NC1=O)C2=O (stereo not drawn)
inactive: Potency [2] | activity, negative = cell killing [1, 9] -18.6% | activity, negative = cell killing [1, 10] -1.35% | activity, negative = cell killing [1, 11] -28.8% | activity, negative = cell killing [1, 12] -29.8% | Potency [3]

CC(=O)Nc1ccc(O)cc1
inactive: Potency [2] | activity, negative = cell killing [1, 9] -10.5% | activity, negative = cell killing [1, 10] -3.31% | activity, negative = cell killing [1, 11] -25.4% | activity, negative = cell killing [1, 12] -7.56% | Potency [3] | outcome [5]

CC(C)[C@H](N)C(=O)OCCOCn1cnc2c(=O)[nH]c(N)nc21
inactive: Potency [2] | activity, negative = cell killing [1, 9] -5.53% | activity, negative = cell killing [1, 10] -4.6% | activity, negative = cell killing [1, 12] 14.5% | Potency [3]

COc1ccc2cc([C@H](C)C(=O)O)ccc2c1
inactive: Potency [2] | activity, negative = cell killing [1, 8] -12.8% | activity, negative = cell killing [1, 6] -16.1% | activity, negative = cell killing [1, 7] -8.68% | Potency [3]

CC(C)c1nc(CN(C)C(=O)N[C@H](C(=O)N[C@@H](Cc2ccccc2)C[C@H](O)[C@H](Cc2ccccc2)NC(=O)OCc2cncs2)C(C)C)cs1
active: Potency ([1]; tumour line A) 17.8 µM
inactive: Potency [2] | activity, negative = cell killing [1, 9] -7.95% and -4.95% | activity, negative = cell killing [1, 10] -23.9% and -23.8% | activity, negative = cell killing [1, 12] -26.2% and -16% | Potency [3]

CN(c1nccc(=O)[nH]1)C1CCN(c2nc3ccccc3n2Cc2ccc(F)cc2)CC1
inactive: Potency [2] | activity, negative = cell killing [1, 9] -7.08% | activity, negative = cell killing [1, 10] -20% | activity, negative = cell killing [1, 12] -6.39% | Potency [3]

CC1=C(C(=O)O)N2C(=O)[C@@H](NC(=O)[C@H](N)C3=CCC=CC3)[C@H]2SC1
inactive: Potency [2] | activity, negative = cell killing [1, 9] -8.4% | activity, negative = cell killing [1, 10] -14.2% | activity, negative = cell killing [1, 12] -3.66% | Potency [3]

C=CCc1cc(OC)c(O)c(C(=O)NCCO)c1
inactive: Potency [2] | activity, negative = cell killing [1, 9] -18.2% | activity, negative = cell killing [1, 10] -1.66% | activity, negative = cell killing [1, 12] 2.37% | Potency [3]

O=C(OC1C[C@H]2CC[C@@H](C1)[N+]21CCCC1)C(O)(c1ccccc1)c1ccccc1 (stereo partly drawn)
inactive: Potency [2] | activity, negative = cell killing [1, 9] -3.76% | activity, negative = cell killing [1, 10] -11.8% | activity, negative = cell killing [1, 12] -2.11% | Potency [3]

Cc1ncc([N+](=O)[O-])n1CC(C)O (stereo not drawn)
inactive: Potency [2] | activity, negative = cell killing [1, 9] -7.1% | activity, negative = cell killing [1, 10] 3.12% | activity, negative = cell killing [1, 11] -20.2% | activity, negative = cell killing [1, 12] -8.86% | Potency [3]
